Screening results deposited in PubChem by National Center for Advancing Translational Sciences (NCATS).
In the library only some 19% were active in any assay of this set; here they are far more common.
TGFb inhibitor – qHTS for Inhibitors of TGF-b; Potency, µM (highest dose often 46.1 µM), inactives show at the highest dose activity, negative = inhibition, actives largely listed as inhibitors; HepG2 CAGA-GFP TGF-b/SMAD3 reporter, GFP fluorescence, 18 h; TGF-beta stimulated, 500 pg/mL final; AID 588855, 2011; 410,000 tested, 1.2% active; note: potency is the fitted concentration of half-maximal effect; % is set by controls: 0 for no effect and ±100 for the full control effect; nearly all actives have a fitted effect of over 65% in size
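Using HEPG2 CAGA-GFP reporter cells at 1000 cells/well, we pinned test compounds, stimulated with recombinant TGF-beta (500 pg/mL final) and measured total well GFP after 18 h.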
HepG2 tox – qHTS for Inhibitors of TGF-b: Cytotox Counterscreen; HepG2 CAGA-GFP viability, ATP luminescence, 18 h; Potency, µM (doses to about 46.1 µM), without a hit: at the highest dose activity change, negative = cytotoxicity, hits mostly cytotoxic; 410,000 tested, 0.76% active; AID 588856, 2011; note: potency is the fitted concentration of half-maximal effect
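HepG2 CAGA-GFP cells (1000/well, DMEM with 1% FBS) received compound, then TGF-beta at 500 pg/mL final, and were incubated 18 hours at 37 degrees C. Viability was read by CellTiter-Glo luminescence. Media-only wells were set as complete cell-killing and DMSO as no toxicity.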
TDP1 cell noCPT – qHTS for Inhibitors of human tyrosyl-DNA phosphodiesterase 1 (TDP1): qHTS in cells in absence of CPT; Potency, µM (top dose mostly 46.2 µM), for inactives: at the highest dose activity change, negative = growth inhibition, hits mostly inhibitors; DT40 Tdp1-/- hTDP1 cells, no CPT, ATP luminescence, 48 h; 420,000 tested, 15% active; AID 686978, 2013; note: potency is the fitted concentration of half-maximal effect; % is set by controls: 0 for no effect and ±100 for the full control effect; nearly all actives have a fitted effect of over 55% in size
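Camptothecin absent (DMSO only). Human TDP1-complemented DT40 knockout cells, 400 cells/well, 37 °C for minimum 48 hr; ATP measured via CellTiter-Glo, 30 min dark incubation, luminescence.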
IL1B secr inh – qHTS for Inhibitors of Inflammasome Signaling: IL-1-beta AlphaLISA Primary Screen. THP-1 LPS/ATP IL-1B secretion, AlphaLISA, 16 h; stronger effect = lower value. activity change, % at 57.5 µM. 360,000 tested, 4.7% active; in the data active = activity change below about -50%; inconclusive = mostly about -30% to -49%; note: % is set by controls: 0 for no effect and ±100 for the full control effect
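Secreted IL-1B measured by AlphaLISA bead assay after 16 h compound exposure of THP-1 cells; compounds (final up to 57.5 uM) added 1 h before LPS (250 ng/mL) and ATP (1.25 mM) stimulation; lower signal means less secretion.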
DT40 TDP1 CPT – qHTS for Inhibitors of human tyrosyl-DNA phosphodiesterase 1 (TDP1): qHTS in cells in presence of CPT | chicken DT40 Tdp1-/-;hTDP1 cells + 20 nM CPT, ATP luminescence, 48 h | Potency, µM (series often up to 46.2 µM), for inactives: at the highest dose activity change, negative = growth inhibition, usual class: inhibitors | 420,000 tested, 12% active | AID 686979, 2013; note: potency is the fitted concentration of half-maximal effect; % is set by controls: 0 for no effect and ±100 for the full control effect; nearly all actives have a fitted effect of over 55% in size
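Chicken DT40 Tdp1-/- cells stably complemented with human TDP1 were seeded at 400 cells/well in medium containing 20 nM camptothecin, exposed to pin-transferred compounds, and grown at 37 °C for at least 48 hr. Viability was read as ATP luminescence.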
TDP1 inh – qHTS Assay for Inhibitors of Tyrosyl-DNA Phosphodiesterase (TDP1) | recombinant TDP1, AlphaScreen DNA substrate cleavage | AID 485290, 2010 | Tyrosyl-DNA phosphodiesterase 1 (Homo sapiens), Q9NUW8 | Potency, µM (top dose mostly 130 µM), without a hit: at the top dose activity change, negative = inhibition, actives largely listed as inhibitors | 350,000 tested, 0.28% active; note: potency is the fitted concentration of half-maximal effect; % is set by controls: 0 for no effect and ±100 for the full control effect; nearly all actives have a fitted effect of over 40% in size
Target sequence (Q9NUW8 whole entry, looked up): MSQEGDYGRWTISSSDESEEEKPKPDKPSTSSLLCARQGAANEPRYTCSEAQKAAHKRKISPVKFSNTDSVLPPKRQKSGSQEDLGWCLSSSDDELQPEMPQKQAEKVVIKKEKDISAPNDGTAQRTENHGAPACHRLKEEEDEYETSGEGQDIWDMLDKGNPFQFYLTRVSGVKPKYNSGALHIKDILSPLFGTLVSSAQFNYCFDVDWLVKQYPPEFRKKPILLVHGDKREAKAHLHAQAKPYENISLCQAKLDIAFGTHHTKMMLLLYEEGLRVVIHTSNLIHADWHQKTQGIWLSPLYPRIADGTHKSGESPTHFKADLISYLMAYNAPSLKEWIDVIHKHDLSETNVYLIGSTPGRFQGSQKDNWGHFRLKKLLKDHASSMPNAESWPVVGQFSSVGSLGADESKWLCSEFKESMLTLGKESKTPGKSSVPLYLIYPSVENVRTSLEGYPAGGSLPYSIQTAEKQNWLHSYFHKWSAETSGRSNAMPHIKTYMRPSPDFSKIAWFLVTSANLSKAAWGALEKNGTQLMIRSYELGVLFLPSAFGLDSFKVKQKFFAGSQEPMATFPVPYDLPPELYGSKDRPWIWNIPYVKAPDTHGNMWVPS
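Compounds were preincubated with Tdp1 (1 nM final) for 15 min at room temperature before substrate (15 nM final) started a 5 min reaction; beads (10 ug/ml final) were then added for 10 min before AlphaScreen detection.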
The depositor's hits bear a star; i = inactive; ? = inconclusive; . = not tested or not shown; [ ] = dose if it differs, or a comment. Unless noted, calls come from the whole dose curve; as a rule, active = well fitted curve in the direction sought with a large enough effect; inconclusive = small, poorly fitted or top-dose-only effect, or another doubt; inactive = no such curve, though single readings can be large; an effect the other way counts as inactive or inconclusive.

SMILES	TGFb inhibitor	HepG2 tox	TDP1 cell noCPT	IL1B secr inh	DT40 TDP1 CPT	TDP1 inh
C[C@@]12C(=O)Nc3ccc(Cl)cc3C(=O)N1[C@H]1c3cc(Br)ccc3OC[C@@H]1[C@@H]2c1ccccc1	11.6%	-0.7%	?	-28.4	23.1µM*	1.5%
CCn1cc(C(=O)O)c(=O)c2cc(F)c(N3CCN[C@@H](C)C3)c(F)c21	.	.	.	.	.	4.8%[56.1 µM]
CCCCCCN1C[C@@H](n2cc(COC(=O)c3ccccc3)nn2)[C@H](O)C[C@@H]1c1ccc(Cl)cc1	16.8%	0.7%	20.6µM*	-16.5	13µM*	.
COc1cccc(CNC(=O)CCn2cccn2)c1	31.1%	1.1%	0.9%	.	8.9%	0.6%
CCC(C)(C)n1nnnc1C(c1ccc2ncccc2c1)N1CCN(c2nc3ccccc3s2)CC1 (centres undefined)	-10.9%	1.2%	?	-11.1	20.6µM*	5.6%
CCSc1ccccc1C(=O)N1CCN(c2ccc([N+](=O)[O-])cc2)CC1	?	-24.5%	16.4µM*	2.3	?	4.7%
O=C(Nc1ccccc1O)c1ccc(Cl)cc1	-9.7%	-34.2%	23.1µM*	113.7	16.4µM*	4.0%
CS(=O)(=O)N(CC(=O)Nc1ccccc1F)C1CCCCC1	8.4%	-6.5%	13.4%	11.1	-4.2%	.
CCOC(=O)C1CCN(C(=O)CCC(=O)NNc2nc3ccccc3c3nc(C)nn23)CC1	33.5%	6.7%	-1.4%	15.1	2.1%	2.4%
COc1ccc(S(=O)(=O)N2CCC(c3nnc(-c4ccccc4C)o3)CC2)c(OC)c1	?	-18.6%	6.51µM*	.	8.2µM*	9.0%
O=C(O)CSc1c2c(nc3cc(C(=O)Nc4ccc(F)c(Cl)c4)ccc13)CCCC2	9.4%	-2.7%	-9.2%	1.2	-1.9%	56.2µM*
O=C(CC1C[C@H](C(=O)N2CCOCC2)[C@@]2(CCC3CCCC3)c3[nH]c4ccccc4c3CCN2C1=O)NCC12CC3CC(CC(C3)C1)C2 (some centres undefined)	-3.3%	-3.1%	16.4µM*	?	16.4µM*	2.0%
CCOC(=O)c1c(NC(=O)COC(=O)CCCOc2ccc(OC)cc2)sc(C(=O)N(C)C)c1C	12.0%	-4.7%	?	-1.6	-0.7%	.
CCOC(=O)C1(CCOC)CCN(C/C=C/c2ccccc2OC)CC1	?	-54.8%	10.3µM*	0.0	10.3µM*	.
Cc1cccc(Cn2c(COc3ccccc3)nc3ccccc32)c1	?	-55.7%	.	.	.	-0.6%
O=C(Cn1nc2c(cc1=O)CCCC2)NCc1ccccc1	0.3%	-0.8%	?	.	?	-2.2%
S=C(NCc1ccco1)Nc1ccc(Br)cc1Cl	?	-4.6%	-0.4%	-82.9*	-0.9%	5.5%
CC(C)(C)NC(=O)C(c1ccc(F)cc1)N(Cc1ccco1)C(=O)CCC(=O)Nc1nccs1 (centres undefined)	-1.2%	-12.2%	-25.9%	-1.4	-24.5%	10.2%
COC(=O)c1nn(-c2ccccc2)nc1-c1nn(-c2ccccc2)nc1C(=O)OC	0.0%	-15.5%	16.4µM*	-8.4	?	3.3%
Cc1cccc(NS(=O)(=O)c2ccc(C)c(C(=O)N(C)C)c2)c1	13.3%	-16.3%	1.5%	-2.0	-28.9%	-0.4%
CCOC(=O)c1c(NC(=O)Cc2ccccc2)sc2c1CC(C)(C)NC2(C)C	?	-72.4%	?	-28.1	?	.
Cn1c(SCC(=O)NCCc2ccccc2)ncc(C(=O)Nc2ccccc2)c1=O	10.6%	-12.2%	13µM*	-4.1	?	-5.6%
CC(C)(C)OC(=O)Cc1nnc(-c2cc3ccccc3[nH]2)s1	.	.	.	.	.	0.5%
CCCCC(=O)Oc1c(S(=O)(=O)c2ccc(C)cc2)c(C)nn1C(C)(C)C	0.0%	-19.1%	?	?	?	.
CCOc1cc(C2c3c(-c4ccccc4O)n[nH]c3C(=O)N2CCc2ccccc2)ccc1O (centres undefined)	?	-49.8%	?	.	16.4µM*	3.7%
SMILES	TGFb inhibitor	HepG2 tox	TDP1 cell noCPT	IL1B secr inh	DT40 TDP1 CPT	TDP1 inh
CC(C)N(C(=O)CSc1nnc(C2CC2)n1C1CC1)c1ccccc1	-11.0%	-4.4%	-14.7%	6.7	2.8%	-5.0%
COc1ccc2c(c1)c1nc3ccccc3nc1n2CCn1c(=O)oc2ccccc21	39.6%	-2.4%	?	10.5	?	1.1%
CC(C)C[C@@H](CC(=O)N[C@H](CC(=O)N[C@@H]1CCCC[C@H]1C(=O)N[C@H](CC(=O)N[C@@H](CCC(=O)O)CC(=O)O)Cc1ccccc1)C(C)C)NC(=O)[C@@H]1CNCC[C@H]1N	.	.	.	.	.	6.9%
COc1ccc(CCc2c[nH]c(=O)c3cncnc23)cc1OC	.	.	?	.	-19.4%	2.1%
OC(CN1CCCCC1)Cn1c2ccc(Cl)cc2c2cc(Cl)ccc21 (centres undefined)	?	-110.6%	14.6µM*	.	?	.
COc1ccc(C(=O)NC(=S)NNC(=O)c2ccc(C)cc2)cc1	-18.6%	-44.3%	?	31.9	?	.
COc1ccc2c(c1)C(=O)Cc1ccccc1O2	-5.5%	-36.1%	20.6µM*	-11.3	-8.7%	.
CC(C)C[C@H](NC(=O)[C@H](Cc1ccccc1)NC(=O)[C@H](Cc1ccccc1)NC(=O)[C@@H](N)CO)C(=O)N[C@@H](CCCN=C(N)N)C(=O)N[C@@H](CC(N)=O)C(=O)O	.	.	.	.	.	4.9%
